Laboratory results from PubChem BioAssay (NCATS).
Several values for one entry are separate records, joined by “and”; a condition that tells them apart may be missing. Equal values may be shown once. Results filed as inconclusive are left out. More than one record can exist for a structure, and the calls need not agree. Activity calls are given as the source filed them. Unless noted, the call rests on the fitted dose curve; in most records, active means well fitted curve in the direction sought with a large enough effect; inconclusive means small, poorly fitted or top-dose-only effect, or another doubt; inactive means no such curve, though single readings can be large; an effect the other way counts as inactive or inconclusive.

Tests used:
[1] = qHTS assay for small molecule agonists of retinoid X receptor alpha signaling (AID 588544; calls by dose curve;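 on activation: 0% = DMSO basal wells and 100% = reference agonist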); conditions: HEK293T RXRa-UAS-bla, beta-lactamase reporter, 18 h; 530 nm emission
[2] = target: Retinoic acid receptor RXR-alpha (Homo sapiens) (UniProt P19793); experiment: as above; conditions: HEK293T RXRa-UAS-bla, beta-lactamase reporter, 18 h; series mostly up to 76.7 µM
Chain of Retinoic acid receptor RXR-alpha (Homo sapiens) (P19793 whole entry, looked up): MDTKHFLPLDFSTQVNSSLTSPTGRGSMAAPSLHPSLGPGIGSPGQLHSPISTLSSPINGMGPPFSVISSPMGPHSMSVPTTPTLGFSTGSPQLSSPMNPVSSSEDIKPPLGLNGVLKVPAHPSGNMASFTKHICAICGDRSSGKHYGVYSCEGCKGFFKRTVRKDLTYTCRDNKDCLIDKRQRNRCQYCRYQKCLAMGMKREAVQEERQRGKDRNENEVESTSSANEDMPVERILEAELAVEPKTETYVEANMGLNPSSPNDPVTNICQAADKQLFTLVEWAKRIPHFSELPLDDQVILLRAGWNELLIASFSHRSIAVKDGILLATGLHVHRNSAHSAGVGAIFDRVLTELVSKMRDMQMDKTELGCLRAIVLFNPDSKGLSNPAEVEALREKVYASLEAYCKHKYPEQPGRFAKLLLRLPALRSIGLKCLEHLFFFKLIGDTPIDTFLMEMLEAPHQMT

[3] = target: Thyroid hormone receptor beta (Homo sapiens) (UniProt P10828); experiment: qHTS assay for small molecule agonists of thyroid hormone receptor beta signaling (AID 588545; calls by dose curve); conditions: TR-UAS-bla GripTite HEK 293, beta-lactamase ratio, agonist mode, 18 h, percent of T3 response, DMSO as zero; series mostly up to 76.7 µM
Chain of Thyroid hormone receptor beta (Homo sapiens) (P10828 whole entry, looked up): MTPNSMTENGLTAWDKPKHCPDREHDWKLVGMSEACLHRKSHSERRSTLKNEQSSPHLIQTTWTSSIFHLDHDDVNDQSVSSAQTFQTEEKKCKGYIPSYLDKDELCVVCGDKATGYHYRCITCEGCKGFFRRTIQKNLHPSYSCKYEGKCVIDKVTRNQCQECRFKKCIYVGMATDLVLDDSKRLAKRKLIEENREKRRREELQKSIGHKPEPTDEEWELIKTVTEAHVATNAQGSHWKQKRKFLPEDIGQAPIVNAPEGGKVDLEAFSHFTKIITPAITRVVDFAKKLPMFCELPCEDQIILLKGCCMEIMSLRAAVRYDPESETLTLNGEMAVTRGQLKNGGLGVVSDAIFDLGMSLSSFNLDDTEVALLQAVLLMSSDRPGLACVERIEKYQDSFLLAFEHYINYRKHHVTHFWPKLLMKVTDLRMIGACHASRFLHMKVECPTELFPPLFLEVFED
Method in brief: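 Cells (2500/well) were seeded, incubated 4 hrs at 37 C, dosed with a compound series, incubated 18 hrs, loaded with CCF4 dye for 2 hrs at RT, then read for fluorescence. Data were scaled between DMSO (0%) and 10 nM T3 (100%).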

[4] = qHTS assay for small molecule antagonists of retinoid X receptor alpha signaling (AID 588546; active means well fitted inhibition curve with a large enough effect in the signal ratio, with a control signal flat, not every such curve was filed as active; the % refers to the signal ratio; further: potency means the concentration at half of the fitted maximal effect;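 on max response: cells stimulated with 9-cis-retinoic acid as agonist; on the % scale 0 is the no-effect control and ±100 the full control effect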); conditions: HEK293T RXRa-UAS-bla, beta-lactamase ratio, antagonist mode; measured here: W530 green channel, cytotoxicity proxy
Method in brief: (§1)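 Beta-lactamase reporter inhibition, read as CCF4 fluorescence ratio (ex 405, em 460/530 nm) after 2 h at RT. HEK293T UAS-bla cells, 2500/well, were stimulated with 9-cis-RA at 500 or 100 nM final alongside test compound for 18 h at 37 C.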

[5] = target: Retinoic acid receptor RXR-alpha (Homo sapiens) (UniProt P19793); experiment: as above; conditions: HEK293T RXRa-UAS-bla, beta-lactamase ratio, antagonist mode
Method in brief: as §1

[6] = target: Thyroid hormone receptor beta (Homo sapiens) (UniProt P10828); experiment: qHTS assay for small molecule antagonists of thyroid hormone receptor beta signaling (AID 588547; active means well fitted inhibition curve with a large enough effect in the signal ratio, with a control signal flat, not every such curve was filed as active; the % refers to the signal ratio;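 further: cells stimulated with 0.4 nM T3 agonist during compound exposure; on the % scale 0 is the no-effect control and ±100 the full control effect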); conditions: TR-UAS-bla HEK293, beta-lactamase ratio, antagonist mode, 18 h
Method in brief: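 TR-UAS-bla GripTite HEK293 cells in 2% charcoal/dextran FBS medium; compounds 0.59 nM to 92 uM with T3 at 0.4nM final, 18 h at 37 C. Beta-lactamase read by CCF4 fluorescence (460/530 nm); Hill fits gave IC50 and efficacy.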

[7] = target: Voltage-gated inwardly rectifying potassium channel KCNH2 (Homo sapiens) (UniProt Q12809); experiment: qHTS Assay for Small Molecule Inhibitors of the Human hERG Channel Activity (AID 588834); conditions: U2OS BacMam hERG, FluxOR thallium flux fluorescence; series mostly up to 46.1 µM;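 further: lower thallium flux fluorescence means stronger hERG block; nearly all actives have a fitted effect of over 50% in size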; further: potency means the concentration at half of the fitted maximal effect
Chain of Voltage-gated inwardly rectifying potassium channel KCNH2 (Homo sapiens) (Q12809 whole entry, looked up): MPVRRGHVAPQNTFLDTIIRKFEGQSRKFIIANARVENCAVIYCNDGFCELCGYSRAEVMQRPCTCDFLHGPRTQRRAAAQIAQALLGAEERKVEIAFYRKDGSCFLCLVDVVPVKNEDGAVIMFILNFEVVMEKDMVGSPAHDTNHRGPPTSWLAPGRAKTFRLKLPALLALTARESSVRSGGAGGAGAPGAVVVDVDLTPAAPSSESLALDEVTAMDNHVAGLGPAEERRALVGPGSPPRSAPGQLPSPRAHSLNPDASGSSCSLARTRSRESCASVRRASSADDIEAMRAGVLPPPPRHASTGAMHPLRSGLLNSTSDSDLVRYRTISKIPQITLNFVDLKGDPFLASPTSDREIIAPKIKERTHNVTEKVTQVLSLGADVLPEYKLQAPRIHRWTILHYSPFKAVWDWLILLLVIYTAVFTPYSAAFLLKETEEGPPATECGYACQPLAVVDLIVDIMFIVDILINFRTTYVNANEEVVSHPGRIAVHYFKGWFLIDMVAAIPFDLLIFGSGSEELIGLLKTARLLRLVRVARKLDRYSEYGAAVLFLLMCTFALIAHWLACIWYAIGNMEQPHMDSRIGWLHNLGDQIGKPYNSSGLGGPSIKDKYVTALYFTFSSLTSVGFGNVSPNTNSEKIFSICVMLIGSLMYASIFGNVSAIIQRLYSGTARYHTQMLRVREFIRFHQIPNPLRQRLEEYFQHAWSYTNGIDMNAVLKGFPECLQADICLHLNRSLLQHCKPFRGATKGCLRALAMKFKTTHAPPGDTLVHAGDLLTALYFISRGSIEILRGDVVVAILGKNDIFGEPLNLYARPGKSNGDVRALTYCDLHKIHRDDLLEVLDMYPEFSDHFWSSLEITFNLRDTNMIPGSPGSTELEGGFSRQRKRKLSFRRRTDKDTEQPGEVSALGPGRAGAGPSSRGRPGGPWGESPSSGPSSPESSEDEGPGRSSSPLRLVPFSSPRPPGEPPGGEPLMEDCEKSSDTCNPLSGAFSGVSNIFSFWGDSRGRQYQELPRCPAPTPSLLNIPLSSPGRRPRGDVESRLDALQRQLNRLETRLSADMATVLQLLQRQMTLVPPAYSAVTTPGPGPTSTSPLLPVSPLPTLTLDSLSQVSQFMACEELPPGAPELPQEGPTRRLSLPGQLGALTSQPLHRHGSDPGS
Method in brief: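 Thallium serves as surrogate for K+ influx through BacMam-delivered hERG in U2OS cells. Compounds are added for about 10 minutes after dye loading; stimulation buffer then starts flux, monitored kinetically on FDSS.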

[8] = target: Luciferin 4-monooxygenase (Photinus pyralis) (UniProt P08659); experiment: Biochemical firefly luciferase enzyme assay for NPC (AID 624030);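 further: purified P. pyralis luciferase at 10 nM with luciferin and ATP substrate; 0% = DMSO and -100% = full luciferase inhibition by PTC124 control; nearly all actives have a fitted effect of over 70% in size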; conditions: purified P. pyralis luciferase, luminescence, 5 min; series mostly up to 58.6 µM
Chain of Luciferin 4-monooxygenase (Photinus pyralis) (P08659 whole entry, looked up): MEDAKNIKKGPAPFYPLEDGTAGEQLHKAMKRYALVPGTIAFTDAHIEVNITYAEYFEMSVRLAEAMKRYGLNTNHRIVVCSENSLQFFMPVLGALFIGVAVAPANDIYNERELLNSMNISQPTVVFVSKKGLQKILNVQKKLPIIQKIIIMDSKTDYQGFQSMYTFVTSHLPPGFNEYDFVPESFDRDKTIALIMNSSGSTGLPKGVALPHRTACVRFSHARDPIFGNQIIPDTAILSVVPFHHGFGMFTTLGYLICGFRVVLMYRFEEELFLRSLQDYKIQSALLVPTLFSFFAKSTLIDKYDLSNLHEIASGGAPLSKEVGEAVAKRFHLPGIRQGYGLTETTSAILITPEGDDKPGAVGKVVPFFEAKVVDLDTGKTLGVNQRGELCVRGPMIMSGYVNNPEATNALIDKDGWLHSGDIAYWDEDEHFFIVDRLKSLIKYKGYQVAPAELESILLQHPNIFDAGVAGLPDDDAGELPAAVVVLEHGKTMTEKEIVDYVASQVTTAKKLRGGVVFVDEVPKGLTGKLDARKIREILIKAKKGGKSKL
Method in brief: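 Purified P. pyralis luciferase at 10 nM in 50 mM Tris Acetate (final), luminescence read within 5 minutes of enzyme addition to compounds. Activity normalised to PTC124 versus DMSO; concentration-response curves classed by r2, magnitude and activity.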

[9] = S16 Schwann cell viability assay (CellTiter-Glo assay) (AID 624031); conditions: S16 rat Schwann cells viability, 24 h; series mostly up to 57.5 µM; further: nearly all actives have a fitted effect of over 70% in size; further: potency means the concentration at half of the fitted maximal effect
Method in brief: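 Untransfected S16 rat Schwann cells; compound 24 h, 37 °C/5% CO2; CellTiter-Glo ATP luminescence. % activity vs no-cell wells and DMSO controls (0%); concentration-effect curves classed by r2, response magnitude, activity.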

[10] = S16 Schwann cell PMP22 intronic element firefly luciferase assay (AID 624032); conditions: S16 rat Schwann cells, PMP22 element FLuc, 24 h; series mostly up to 57.5 µM; further: nearly all actives have a fitted effect of over 30% in size; further: potency means the concentration at half of the fitted maximal effect
Method in brief: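 Rat S16 Schwann cells stably carrying firefly luciferase driven by a PMP22 intronic element, in 10% FBS, treated 24 h at 37 C. ONE-Glo luminescence normalized to PTC124 control and DMSO (0%); curves classed by r2, magnitude and activity.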

[11] = S16 Schwann cell PMP22 intronic element beta-lactamase assay (AID 624044; calls by dose curve;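 further: 0% = DMSO and -100% = potassium clavulanate positive control; nearly all actives have a fitted effect of over 15% in size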); conditions: S16 rat Schwann cells, PMP22 element beta-lactamase FRET, 24 h; series mostly up to 38.3 µM
Method in brief: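 Beta-lactamase reporter under a PMP22 intronic regulatory element in stable S16 rat Schwann cells; 24 h compound exposure. 460 nm blue signal normalized between DMSO (0%) and potassium clavulanate, with 535 nm FRET tracking viability; curves classed by r2 and response.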

[12] = qHTS assay for small molecule disruptors of the mitochondrial membrane potential - 5 hr assay (AID 651755; calls by dose curve; further: nearly all actives have a fitted effect of over 40% in size; further: potency means the concentration at half of the fitted maximal effect); conditions: JC-1-type ratio dye; series mostly up to 92.2 µM
Method in brief: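 Read-out: ratiometric Mito-MPS fluorescence, green monomer (ex 490/em 535) vs red mitochondrial aggregate (ex 540/em 590). HepG2 cells treated 5 hr at 37C before 30 min dye loading.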

[13] = qHTS assay for small molecule agonists of the antioxidant response element (ARE) signaling pathway (AID 651741; active means well fitted activation curve with a large enough effect in the signal ratio; the % refers to the signal ratio; further: potency means the concentration at half of the fitted maximal effect; on activation: % of control where 0% means no effect); conditions: HepG2 ARE-bla reporter, beta-lactamase FRET ratio, 16 h; series mostly up to 96 µM
Method in brief: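 HepG2 ARE-bla reporter cells, 2,000/well; 5 h settle at 37 C/5% CO2; compound pin transfer (23 nL, DMSO); 16 h at 37 C; LiveBLAzer B/G FRET substrate, 2 h RT; fluorescence intensity read.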

[14] = qHTS assay for small molecule activators of the nuclear factor-kappa B (NF-kB) signaling pathway (AID 651749; active means well fitted activation curve with a large enough effect in the signal ratio; the % refers to the signal ratio; further: % of control where 0% means no effect); conditions: NF-kB-bla ME-180 cells, beta-lactamase FRET ratio, 16 h; stronger effect = higher value
Method in brief: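 NF-kB-bla ME-180 cells, 2,000/well; 23 nL compound or DMSO pinned; 16 hr, 37C/5% CO2; beta-lactamase FRET read-out.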

[15] = qHTS assay for small molecule activators of the p53 signaling pathway (AID 651743; active means well fitted activation curve with a large enough effect in the signal ratio, not every such curve was filed as active; the % refers to the signal ratio; further: % of control where 0% means no effect); conditions: HCT-116 p53RE-bla, beta-lactamase FRET ratio, 16 h; activation: stronger effect = higher value
Method in brief: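 Reporter: beta-lactamase driven by p53 response elements, stably integrated in HCT-116 cells. Cells seeded at 4,000/well, 5 h preincubation, compound (DMSO) 16 h at 37 C; B/G FRET substrate 2 h RT; fluorescence intensity read.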

O=CC=O
-3.86%: max response [1]
inactive: Potency [2] | outcome [3] | max response [5] 9.93% | activity change % (negative = inhibition) [6] -1.9% | Potency [7] | Potency [8] | Potency [9] | Potency [10] | Potency [11] | Potency [12]
5.31%: max response [4]

O=[N+]([O-])c1ccc(F)c([N+](=O)[O-])c1
-4.46%: max response [4]
active: Potency [13] 42.2 µM
inactive: max response [5] 1.55% | activity change % (negative = inhibition) [6] 5.42% | Potency [7] | Potency [8] | Potency [9] | Potency [10] | activation [14] -0.0445%

COc1ccc2c(c1OC)C(=O)OC2C1c2cc3c(cc2CCN1C)OCO3 (configuration not stated)
-2.26%: max response [4]
0.13%: max response [1]
15.8 µM (active) and inactive: Potency [7]
inactive: Potency [2] | outcome [3] | max response [5] 20.7% | activity change % (negative = inhibition) [6] -14.3% | Potency [13] | activation [15] -5.72% | Potency [12]

CC(C)Nc1ccc(Nc2ccccc2)cc1
inactive: outcome [3]
active: Potency [13] 47.3 µM | Potency [12] 59.6 µM

[O]=[Cd]
inactive: Potency [2] | outcome [3] | max response [5] -2.87% | activity change % (negative = inhibition) [6] -10.1% | Potency [7] | Potency [8] | Potency [9] | Potency [10] | Potency [11] | Potency [13] | activation [15] 1.29% | activation [14] -0.74% | Potency [12]
-12.6%: max response [1]
-14.7%: max response [4]

O=Cc1ccco1
inactive: Potency [2] | outcome [3] | max response [5] -1.1% | activity change % (negative = inhibition) [6] -3.01% | Potency [7] | Potency [8] | Potency [9] | Potency [10] | Potency [11] | Potency [13] | activation [15] -1.55% | activation [14] -0.614% | Potency [12]
-14.8%: max response [1]
9.13%: max response [4]

Clc1ccccc1Cl
inactive: Potency [2] | outcome [3] | max response [5] 14.3% | Potency [7] | Potency [8] | Potency [9] | Potency [10] | Potency [11] | activation [14] -0.0325% | Potency [12]
5.72%: max response [4]
-11.2%: max response [1]

ClCC1CO1 (configuration not stated)
inactive: Potency [2] | max response [5] -1.88% | activity change % (negative = inhibition) [6] 1.74% | Potency [7] | Potency [8] | Potency [9] | Potency [10] | Potency [11] | activation [15] -3.68% | activation [14] 0.581% | Potency [12]
-5.61%: max response [4]
-12.3%: max response [1]

CCOC(=O)c1ccccc1C(=O)OCC
2.09% and -11.6% and -7.65%: max response [4]
inactive: Potency [2] | outcome [3] | max response [5] 8.73% and 2.69% and 2.16% | activity change % (negative = inhibition) [6] 9.23% and -2.29% and -1.86% | Potency [7] | Potency [8] | Potency [9] | Potency [10] | Potency [13] | activation [15] 4.4% and -0.806% and -0.919% | activation [14] 1.25% and 1.36% and -0.459%
-7.23% and 2.92%: max response [1]

CC[C@H](C)[C@H]1O[C@]2(C=C[C@@H]1C)C[C@@H]1C[C@@H](C/C=C(\C)[C@@H](O[C@H]3C[C@H](OC)[C@@H](O[C@H]4C[C@H](OC)[C@@H](O)[C@H](C)O4)[C@H](C)O3)[C@@H](C)/C=C/C=C3\CO[C@@H]4[C@H](O)C(C)=C[C@@H](C(=O)O1)[C@]34O)O2
-21.4%: max response [4]
active: Potency [5] 12.6 µM

C[CH2][Hg][S]c1ccccc1C(=O)O
-29.7%: max response [4]
active: Potency [5] 2.24 µM | Potency [9] 1.28 µM | Potency [10] 0.721 µM

O=[N+]([O-])C(Br)(CO)CO
inactive: activity change % (negative = inhibition) [6] 5.27% | activation [14] -3.37%
active: Potency [9] 28.7 µM | Potency [13] 54.5 µM

CC1CCC(C(C)C)C(OC(=O)c2ccccc2N)C1 (configuration not stated)
inactive: Potency [7] | Potency [8] | Potency [9] | Potency [10] | Potency [11]

O=C(OCCN1CCCCC1)C(O)(c1ccccc1)c1ccccc1
active: Potency [7] 11.2 µM
inactive: Potency [8] | Potency [9] | Potency [10] | Potency [11]

CCON=O
inactive: Potency [7] | Potency [8] | Potency [9] | Potency [10] | Potency [11]

O=C1CN(O)C(c2ccccc2)=c2cc(Cl)ccc2=N1
inactive: Potency [7] | Potency [8] | Potency [9] | Potency [10] | Potency [11]

O[C@H]1[C@H]2[C@H](O)CCCN2C[C@H]1O
inactive: Potency [7] | Potency [8] | Potency [9] | Potency [10] | Potency [11]

CC(=O)O[C@H]1CC[C@H]2[C@@H]3CCC4=CC(=O)CCC4=C3C=C[C@]12C
inactive: Potency [7] | Potency [8] | Potency [9] | Potency [11]
active: Potency [10] 8.09 µM

COC1=CC=C2[C@H]3Cc4ccc(OC)c5c4[C@@]2(CCN3C)[C@H]1O5
inactive: Potency [7] | Potency [8] | Potency [9] | Potency [10] | Potency [11]

CCC(N)Cc1c[nH]c2ccccc12 (configuration not stated)
inactive: Potency [7] | Potency [8] | Potency [9] | Potency [10] | Potency [11]

N#CC1(N2CCCCC2)CCCCC1
inactive: Potency [7] | Potency [8] | Potency [9] | Potency [10] | Potency [11]
